For 26 molecules, Inhibition results are on record in ChEMBL document CHEMBL4513141, “CO-ADD screening of NIH (USA) - Clinical Collection” (2021).

The subject of one experiment is Klebsiella pneumoniae. As to conditions: Concentration 20 uM; ASSAY_TEST Inhibition of Bacterial Growth; detection method Absorption (OD600); MEDIA CAMHB; plate type 384well; NBS; CORNING #3640; time 18 hr.
The subject of a further experiment is Candida albicans. Particulars: 20 µM.
The test system of the next experiment is Cryptococcus neoformans. Particulars: Concentration 20 uM; ASSAY_TEST Inhibition of Fungal Growth; detection method Resazurin; Absorption (OD600-OD570); plate type 384well; NBS; CORNING #3640. A general note: The colour change of resazurin is a common sign of viable cells or microbes.

Results with a measured potency or affinity are listed apart.

`COCCCOc1ccnc(C[S+]([O-])c2nc3ccccc3[nH]2)c1C` (stereo not drawn) [RABEPRAZOLE]: the Inhibition is 14.6% with Klebsiella pneumoniae, 5.74% in the experiment with Candida albicans and -21.21% in the experiment on Cryptococcus neoformans.

For `CS(=O)(=O)O.O=C(O[C@@H]1C[C@@H]2C[C@H]3C[C@H](C1)N2CC3=O)c1c[nH]c2ccccc12`, the Inhibition in the experiment on Klebsiella pneumoniae was 8.46%; in the experiment on Candida albicans, 2.39%; in the experiment on Cryptococcus neoformans it was 1.75%.

For the molecule `CC(=O)OC1C([N+]2(C)CCCCC2)C[C@H]2C3CC[C@H]4C[C@H](OC(C)=O)C([N+]5(C)CCCCC5)CC4(C)[C@H]3CCC12C.[Br-].[Br-]` (stereo partly drawn), the Inhibition with Klebsiella pneumoniae is 10.46%; in the experiment with Candida albicans, -0.59%; in the experiment on Cryptococcus neoformans, -9.01%.

Take `CCCCCNC(=N)N/N=C/c1c[nH]c2ccc(OC)cc12.O=C(O)/C=C\C(=O)O` [TEGASEROD MALEATE]: the Inhibition in the experiment on Klebsiella pneumoniae was 6.68%; with Candida albicans, 0.86%; in the experiment with Cryptococcus neoformans, -67.8%.

For `CN(C)C(=O)C(CCN1CCC(O)(c2ccc(Cl)cc2)CC1)(c1ccccc1)c1ccccc1.Cl` [LOPERAMIDE HYDROCHLORIDE], the Inhibition was 11.49% with Klebsiella pneumoniae, 2.32% in the experiment with Candida albicans and -15.04% in the experiment on Cryptococcus neoformans.

In the case of `COc1ccc(C(CN(C)C)C2(O)CCCCC2)cc1.Cl` (stereo not drawn) [VENLAFAXINE HYDROCHLORIDE], the Inhibition with Klebsiella pneumoniae is 15.76%; with Candida albicans, 3.64%; with Cryptococcus neoformans, -9.68%.

As for `CC(NC(C)(C)C)C(=O)c1cccc(Cl)c1.Cl` (stereo not drawn) [BUPROPION HYDROCHLORIDE], the Inhibition with Klebsiella pneumoniae is 2.52%; in the experiment on Candida albicans it was 4.99%; in the experiment on Cryptococcus neoformans, 3.12%.

In the case of `O=C1Nc2ccc(Cl)cc2C(c2ccccc2Cl)=NC1O` (stereo not drawn) [LORAZEPAM], the values for the Inhibition in the experiment on Klebsiella pneumoniae, in the experiment with Candida albicans and in the experiment on Cryptococcus neoformans were -5.27%, 5.15% and -2.1%, respectively.

As to `CN[C@@H]1C[C@@H](c2ccc(Cl)c(Cl)c2)c2ccccc21.Cl` [INDATRALINE HYDROCHLORIDE], the Inhibition with Klebsiella pneumoniae was -0.11%; in the experiment on Candida albicans it was 2.5%; with Cryptococcus neoformans it was -6.06%.

Consider `Cl.NCC(O)c1ccc(O)c(O)c1` (stereo not drawn), for which the Inhibition in the experiment with Klebsiella pneumoniae was 15.27%; with Candida albicans it was 4.08%; with Cryptococcus neoformans, -2.98%.

For `COC(=O)C[C@](O)(CCCC(C)(C)O)C(=O)O[C@@H]1C(OC)=C[C@]23CCCN2CCc2cc4c(cc2[C@H]13)OCO4` [OMACETAXINE MEPESUCCINATE], the Inhibition in the experiment on Klebsiella pneumoniae is 9.21%; in the experiment with Candida albicans it was 3.16%; in the experiment on Cryptococcus neoformans, 1.94%.

Turning to `COc1cc(N)c(Cl)cc1C(=O)NC1CN2CCC1CC2.Cl.O` (stereo not drawn) [ZACOPRIDE HYDROCHLORIDE], the Inhibition was -4% in the experiment with Klebsiella pneumoniae, 5.47% with Candida albicans and 0.38% in the experiment on Cryptococcus neoformans.

Consider `Cl.O=C1CC2(CCCC2)CC(=O)N1CCCCN1CCN(c2ncccn2)CC1` [BUSPIRONE HYDROCHLORIDE], for which the results for the Inhibition in the experiment on Klebsiella pneumoniae, with Candida albicans and in the experiment on Cryptococcus neoformans were 10.99%, 5.32% and -4.43%, respectively.

Take `CN(C)CCc1c[nH]c2ccc(C[C@H]3COC(=O)N3)cc12` [ZOLMITRIPTAN]: the values for the Inhibition in the experiment on Klebsiella pneumoniae, in the experiment with Candida albicans and in the experiment on Cryptococcus neoformans were 7.51%, 2.65% and 0.25%, respectively.

Regarding `Cl.Cl.OCCN1CCN(CCCN2c3ccccc3Sc3ccc(C(F)(F)F)cc32)CC1` [FLUPHENAZINE HYDROCHLORIDE], the Inhibition was 7.98% in the experiment on Klebsiella pneumoniae, 1.45% in the experiment on Candida albicans and -8.76% in the experiment on Cryptococcus neoformans.

In the case of `CCOC(=O)c1ncn2c1CN(C)C(=O)c1cc(F)ccc1-2` [FLUMAZENIL], the Inhibition in the experiment on Klebsiella pneumoniae is -2%; in the experiment with Candida albicans it was 0.3%; with Cryptococcus neoformans, -8.54%.

With `CC(C)NCC(O)COc1cccc2[nH]ccc12` (stereo not drawn) [PINDOLOL], the Inhibition was 17.1% with Klebsiella pneumoniae, 3.5% in the experiment with Candida albicans and -9.82% with Cryptococcus neoformans.

In the case of `CN1[C@@H]2CC[C@H]1C[C@@H](OC(=O)c1c[nH]c3ccccc13)C2.Cl`, the results for the Inhibition with Klebsiella pneumoniae, in the experiment on Candida albicans and with Cryptococcus neoformans were 15.9%, 3.12% and -7.07%, respectively.

Turning to `CNC1=Nc2ccc(Cl)cc2C(c2ccccc2)=[N+]([O-])C1` [CHLORDIAZEPOXIDE], the Inhibition was 19.46% in the experiment with Klebsiella pneumoniae, 2.53% in the experiment with Candida albicans and -9.21% in the experiment with Cryptococcus neoformans.

On to `NS(=O)(=O)c1cc(C2(O)NC(=O)c3ccccc32)ccc1Cl` (stereo not drawn) [CHLORTHALIDONE], for which the figures for the Inhibition in the experiment with Klebsiella pneumoniae, with Candida albicans and with Cryptococcus neoformans were 4.57%, 3.92% and -1.27%, respectively.

As for `COc1ccc2[nH]cc(CCN)c2c1` [5-METHOXYTRYPTAMINE], the Inhibition with Klebsiella pneumoniae is 5.41%; in the experiment with Candida albicans it was 3.97%; in the experiment with Cryptococcus neoformans it was -39.41%.

Take `CC(=O)CC(c1ccccc1)c1c([O-])c2ccccc2oc1=O.[Na+]` (stereo not drawn) [WARFARIN SODIUM]: the values for the Inhibition with Klebsiella pneumoniae, with Candida albicans and in the experiment on Cryptococcus neoformans were 4.09%, 3.09% and 0.59%, respectively.

For `CN1CCC[C@H]1c1cccnc1` [NICOTINE], the Inhibition in the experiment on Klebsiella pneumoniae is -4.81%; with Candida albicans it was 1.61%; in the experiment with Cryptococcus neoformans it was -2.7%.

As to `C=C(C)CN1CC[C@]23c4c5ccc(O)c4O[C@H]2c2[nH]c4ccccc4c2C[C@@]3(O)C1C5.Cl.O`, the Inhibition in the experiment with Klebsiella pneumoniae was 12.32%; in the experiment with Candida albicans, 1.9%; with Cryptococcus neoformans, -7.24%.

With `CN1CCN2c3ncccc3Cc3ccccc3C2C1` (stereo not drawn) [MIRTAZAPINE], the values for the Inhibition with Klebsiella pneumoniae, in the experiment on Candida albicans and in the experiment on Cryptococcus neoformans were 5.61%, 4.27% and 3.57%, respectively.

With `CC[N+](C)(C)c1cccc(O)c1.[Cl-]` [EDROPHONIUM CHLORIDE], the Inhibition in the experiment with Klebsiella pneumoniae is 15.01%; in the experiment with Candida albicans, 2.22%; in the experiment on Cryptococcus neoformans, -6.73%.

The Inhibition is the drop in the measured response relative to a control, in per cent.
